Source: PubChem BioAssay (NCI)
This is part of a sample that, as a whole, favours compounds with a hit. Of some 79,000 tested, about 15% had one in any assay. Unmarked numbers belong to inactive results. Calls of active or inactive are those of the source. Rule as the data show it: active = growth inhibition above about 70%; inactive = the rest. Where a SMILES comes first, the peptide text is derived from it. The star is where a group is joined. For = O=C*

Experiment: NCI Yeast Anticancer Drug Screen. Data for the sgs1 mgt1 strain (AID 161);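 also: 0% = growth of cultures given vehicle only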
Settings: S. cerevisiae sgs1 mgt1 strain, at 50.0 µM, stronger effect = higher value
Outline: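 Percent growth inhibition was derived by comparing compound-exposed mutant yeast with vehicle-exposed cultures. The strain carries alterations in DNA damage repair.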

**Q.** Which growth inhibition does the source give for `C=C(Cl)/C(=C\Cl)CCC(Cl)C(C)C` (stereo not given) here?
**A.** 3.1%

**Q.** For `COC(=O)c1cc(NS(=O)(=O)c2ccc(N)cc2)cc(C(=O)OC)c1`, which growth inhibition is on record?
**A.** -7.5%

**Q.** For `O=c1c2cc(-c3ccccc3)sc2nc2n1N=C(c1ccccc1)CS2`, which growth inhibition is on record?
**A.** -12.9%

**Q.** Which growth inhibition does the source give for `COc1ncn(C2CC(OC(=O)c3ccc(C)cc3)C(COC(=O)c3ccc(C)cc3)O2)c(=O)n1` (stereo not given) here?
**A.** -14.7%

**Q.** For `CCN1C(=O)N(C)C(O)c2c1nc1ccccn1c2=O` (stereo not given), which growth inhibition is on record?
**A.** -33.4%

**Q.** Which growth inhibition does the source give for `O=C(CCc1cc(O)cc(O)c1)NCCc1cc(OCc2ccccc2)cc(OCc2ccccc2)c1` here?
**A.** 45%

**Q.** With `Cc1cc(Cl)c(Cl)cc1NC(=O)c1ccc(Cl)c(Cl)c1` as the compound, how does the growth inhibition read?
**A.** 9.9%

**Q.** With `O=C(NN=C1CCCCC1)NN=C1CCCCC1` as the compound, how does the growth inhibition read?
**A.** -29.2%

**Q.** For `CCOC(=O)c1cnc(=S)[nH]c1N`, which growth inhibition is on record?
**A.** -19.2%

**Q.** Which growth inhibition does the source give for `CCCC(C)c1ccc(C(=O)O)cc1` (stereo not given) here?
**A.** 4.45%

**Q.** With `Clc1c(Cl)c(CBr)c(Cl)c(-c2c(Cl)c(Cl)c(Cl)c(CBr)c2Cl)c1Cl` as the compound, how does the growth inhibition read?
**A.** -2.55%

**Q.** With `NC(Cc1cccc(F)c1)C(=O)O` (stereo not given) as the compound, how does the growth inhibition read?
**A.** 6.7%

**Q.** With `CC(=O)Nc1ccc(C(=O)N2C(=N)C(C#N)=C(O)/C2=C\c2ccc(Cl)c(Cl)c2)cc1` as the compound, how does the growth inhibition read?
**A.** -18.4%

**Q.** Which growth inhibition does the source give for `Cc1c([N+](=O)[O-])cc(C(C)(C)C)c(OC(=O)CCl)c1[N+](=O)[O-]` here?
**A.** 99.6% (active)

**Q.** For `CCn1c(=O)c(C#N)c2n(CC)c3ccccc3n2c1=O`, which growth inhibition is on record?
**A.** 19.4%

**Q.** Which growth inhibition does the source give for `O=C1C=C(Nc2ccc(Cl)cc2C(=O)c2ccccc2)c2ccccc2C1=O` here?
**A.** -6.9%

**Q.** With `c1ccc(-c2nc3ccccc3nc2-c2ccc(-c3nc4ccccc4nc3-c3ccccc3)cc2)cc1` as the compound, how does the growth inhibition read?
**A.** -9%

**Q.** With `CSCCC(NC(=O)C(Cc1ccccc1)NC=O)C(=O)O` (stereo not drawn) (For-Phe-Met-OH; configuration not given here) as the compound, how does the growth inhibition read?
**A.** -10.5%

**Q.** With `CCOc1ccc(CCC(=O)O)cc1` as the compound, how does the growth inhibition read?
**A.** -1.65%

**Q.** For `Cc1ccncc1.[O]=[Ge].[O]=[Ge].[O]=[Ge].[O]=[Ge].[O]=[Ge].[O]=[Ge][OH].[O]=[Ge][OH]`, which growth inhibition is on record?
**A.** -42.5%

**Q.** For `C=C(C)C(=O)OCCn1c(=O)c2c(ncn2C)n(C)c1=O`, which growth inhibition is on record?
**A.** -12.8%

**Q.** For `O=C(Nc1cc(Cl)c(Cl)cc1Cl)OCc1ccc2c(c1)OCO2`, which growth inhibition is on record?
**A.** -14.4%

**Q.** Which growth inhibition does the source give for `Cc1ccc(S(=O)(=O)Nc2ccccc2-c2nc3c(Cl)ccc(Cl)c3c(=O)o2)cc1` here?
**A.** 41.5%

**Q.** With `CCCCCCCCCCCCSC(=O)NCCC` as the compound, how does the growth inhibition read?
**A.** 1.6%

**Q.** For `CN(C)CCNc1ccc2nnn3c4ccccc4c(=O)c1c23`, which growth inhibition is on record?
**A.** 11.2%

**Q.** With `COC(=O)c1cc(=O)c2c(=O)[nH]c(=O)[nH]c2[nH]1` as the compound, how does the growth inhibition read?
**A.** 2%

**Q.** Which growth inhibition does the source give for `O=C(O)c1c[nH]c2ccc([N+](=O)[O-])cc2c1=O` here?
**A.** -11.9%

**Q.** For `CCCCOC(=O)NC(=O)c1cc2cc(Br)cc(Br)c2oc1=O`, which growth inhibition is on record?
**A.** 0.3%

**Q.** Which growth inhibition does the source give for `N#Cc1cccc(NC(=O)c2ccc(C(=O)O)c(C(=O)c3ccc(C(=O)O)c(C(=O)Nc4cccc(C#N)c4)c3)c2)c1` here?
**A.** -19%

**Q.** Which growth inhibition does the source give for `O=C1NC(=O)C2(CCCCCC2)N1` here?
**A.** 10.1%

**Q.** With `NC(C(=O)O)C1C=CCCC1` (stereo not given) as the compound, how does the growth inhibition read?
**A.** -30.8%

**Q.** For `CN1CNC(=S)NC1`, which growth inhibition is on record?
**A.** 11%

**Q.** For `COc1ccc(Cc2cc3c(cc2OCC(=O)N2CCOCC2)OCO3)cc1`, which growth inhibition is on record?
**A.** -4.25%

**Q.** With `O=[N+]([O-])c1ccc(P(=O)(Nc2ccc3ccccc3c2)Nc2ccc3ccccc3c2)cc1` as the compound, how does the growth inhibition read?
**A.** 15.5%

**Q.** With `O=C(Nc1cccc([N+](=O)[O-])c1)c1ccccc1Cl` as the compound, how does the growth inhibition read?
**A.** 1.85%

**Q.** For `C1C2CC3CC1CC(c1nn4c(C56CC7CC(CC(C7)C5)C6)nnc4s1)(C2)C3`, which growth inhibition is on record?
**A.** -9.1%

**Q.** Which growth inhibition does the source give for `COC(=O)/C=C/c1ccc(OC)c(OC)c1` here?
**A.** 13.6%

**Q.** For `COc1ccc(CSc2nc3ccccc3nc2-c2cccs2)cc1`, which growth inhibition is on record?
**A.** -43.8%

**Q.** For `CCOC(=O)C(/C=N/Nc1ccc([N+](=O)[O-])cc1[N+](=O)[O-])Oc1cccc(OC)c1` (stereo not given), which growth inhibition is on record?
**A.** -19.8%

**Q.** With `CCCCN(C)C(=O)C1=C(C)NC(C)=C(C(=O)N(C)CCCC)C1` as the compound, how does the growth inhibition read?
**A.** -12.2%

Experiment: NCI Yeast Anticancer Drug Screen. Data for the cln2 rad14 strain (AID 165);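 also: 0% = growth equal to vehicle treated cultures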
Settings: S. cerevisiae cln2 rad14 strain, at 50.0 µM, stronger effect = higher value
Outline: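 Yeast carrying cln2 and rad14 alterations (cell cycle control and DNA damage repair) were exposed to compounds. Growth inhibition was measured against vehicle-treated controls.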

**Q.** For `C=C(Cl)/C(=C\Cl)CCC(Cl)C(C)C` (stereo not given), which growth inhibition is on record?
**A.** 29.1%

**Q.** For `COC(=O)c1cc(NS(=O)(=O)c2ccc(N)cc2)cc(C(=O)OC)c1`, which growth inhibition is on record?
**A.** 4.7%

**Q.** For `O=c1c2cc(-c3ccccc3)sc2nc2n1N=C(c1ccccc1)CS2`, which growth inhibition is on record?
**A.** 21.3%

**Q.** Which growth inhibition does the source give for `COc1ncn(C2CC(OC(=O)c3ccc(C)cc3)C(COC(=O)c3ccc(C)cc3)O2)c(=O)n1` (stereo not given) here?
**A.** -22.4%

**Q.** With `CCN1C(=O)N(C)C(O)c2c1nc1ccccn1c2=O` (stereo not given) as the compound, how does the growth inhibition read?
**A.** 3.65%

**Q.** For `O=C(CCc1cc(O)cc(O)c1)NCCc1cc(OCc2ccccc2)cc(OCc2ccccc2)c1`, which growth inhibition is on record?
**A.** 33.2%

**Q.** Which growth inhibition does the source give for `Cc1cc(Cl)c(Cl)cc1NC(=O)c1ccc(Cl)c(Cl)c1` here?
**A.** -3.25%

**Q.** With `O=C(NN=C1CCCCC1)NN=C1CCCCC1` as the compound, how does the growth inhibition read?
**A.** -2.4%

**Q.** With `CCOC(=O)c1cnc(=S)[nH]c1N` as the compound, how does the growth inhibition read?
**A.** 7.9%

**Q.** Which growth inhibition does the source give for `CCCC(C)c1ccc(C(=O)O)cc1` (stereo not given) here?
**A.** 11.2%

**Q.** For `Clc1c(Cl)c(CBr)c(Cl)c(-c2c(Cl)c(Cl)c(Cl)c(CBr)c2Cl)c1Cl`, which growth inhibition is on record?
**A.** -25.7%

**Q.** For `NC(Cc1cccc(F)c1)C(=O)O` (stereo not given), which growth inhibition is on record?
**A.** -12.4%

**Q.** For `CC(=O)Nc1ccc(C(=O)N2C(=N)C(C#N)=C(O)/C2=C\c2ccc(Cl)c(Cl)c2)cc1`, which growth inhibition is on record?
**A.** 1.3%

**Q.** With `Cc1c([N+](=O)[O-])cc(C(C)(C)C)c(OC(=O)CCl)c1[N+](=O)[O-]` as the compound, how does the growth inhibition read?
**A.** 99.2% (active)

**Q.** With `CCn1c(=O)c(C#N)c2n(CC)c3ccccc3n2c1=O` as the compound, how does the growth inhibition read?
**A.** 10.2%

**Q.** For `O=C1C=C(Nc2ccc(Cl)cc2C(=O)c2ccccc2)c2ccccc2C1=O`, which growth inhibition is on record?
**A.** 22.2%

**Q.** Which growth inhibition does the source give for `c1ccc(-c2nc3ccccc3nc2-c2ccc(-c3nc4ccccc4nc3-c3ccccc3)cc2)cc1` here?
**A.** 4.6%

**Q.** Which growth inhibition does the source give for `CSCCC(NC(=O)C(Cc1ccccc1)NC=O)C(=O)O` (stereo not drawn) (For-Phe-Met-OH; configuration not given here) here?
**A.** 5.7%

**Q.** With `CCOc1ccc(CCC(=O)O)cc1` as the compound, how does the growth inhibition read?
**A.** 2.8%

**Q.** Which growth inhibition does the source give for `Cc1ccncc1.[O]=[Ge].[O]=[Ge].[O]=[Ge].[O]=[Ge].[O]=[Ge].[O]=[Ge][OH].[O]=[Ge][OH]` here?
**A.** -23.1%

**Q.** Which growth inhibition does the source give for `C=C(C)C(=O)OCCn1c(=O)c2c(ncn2C)n(C)c1=O` here?
**A.** -3.1%

**Q.** Which growth inhibition does the source give for `O=C(Nc1cc(Cl)c(Cl)cc1Cl)OCc1ccc2c(c1)OCO2` here?
**A.** 6.25%

**Q.** With `Cc1ccc(S(=O)(=O)Nc2ccccc2-c2nc3c(Cl)ccc(Cl)c3c(=O)o2)cc1` as the compound, how does the growth inhibition read?
**A.** -10.3%

**Q.** With `CCCCCCCCCCCCSC(=O)NCCC` as the compound, how does the growth inhibition read?
**A.** 0.05%

**Q.** Which growth inhibition does the source give for `CN(C)CCNc1ccc2nnn3c4ccccc4c(=O)c1c23` here?
**A.** 29.7%

**Q.** For `COC(=O)c1cc(=O)c2c(=O)[nH]c(=O)[nH]c2[nH]1`, which growth inhibition is on record?
**A.** -26.8%

**Q.** With `O=C(O)c1c[nH]c2ccc([N+](=O)[O-])cc2c1=O` as the compound, how does the growth inhibition read?
**A.** 11.7%

**Q.** With `CCCCOC(=O)NC(=O)c1cc2cc(Br)cc(Br)c2oc1=O` as the compound, how does the growth inhibition read?
**A.** -7.05%

**Q.** With `N#Cc1cccc(NC(=O)c2ccc(C(=O)O)c(C(=O)c3ccc(C(=O)O)c(C(=O)Nc4cccc(C#N)c4)c3)c2)c1` as the compound, how does the growth inhibition read?
**A.** 8.35%

**Q.** With `O=C1NC(=O)C2(CCCCCC2)N1` as the compound, how does the growth inhibition read?
**A.** -0.65%

**Q.** Which growth inhibition does the source give for `NC(C(=O)O)C1C=CCCC1` (stereo not given) here?
**A.** -57.3%

**Q.** With `CN1CNC(=S)NC1` as the compound, how does the growth inhibition read?
**A.** 17.6%

**Q.** For `COc1ccc(Cc2cc3c(cc2OCC(=O)N2CCOCC2)OCO3)cc1`, which growth inhibition is on record?
**A.** -37.7%

**Q.** For `O=[N+]([O-])c1ccc(P(=O)(Nc2ccc3ccccc3c2)Nc2ccc3ccccc3c2)cc1`, which growth inhibition is on record?
**A.** 0.2%

**Q.** Which growth inhibition does the source give for `O=C(Nc1cccc([N+](=O)[O-])c1)c1ccccc1Cl` here?
**A.** 0.8%

**Q.** Which growth inhibition does the source give for `C1C2CC3CC1CC(c1nn4c(C56CC7CC(CC(C7)C5)C6)nnc4s1)(C2)C3` here?
**A.** 11.2%

**Q.** For `COC(=O)/C=C/c1ccc(OC)c(OC)c1`, which growth inhibition is on record?
**A.** -2.2%

**Q.** For `COc1ccc(CSc2nc3ccccc3nc2-c2cccs2)cc1`, which growth inhibition is on record?
**A.** -1.35%

**Q.** With `CCOC(=O)C(/C=N/Nc1ccc([N+](=O)[O-])cc1[N+](=O)[O-])Oc1cccc(OC)c1` (stereo not given) as the compound, how does the growth inhibition read?
**A.** -15.1%

**Q.** With `CCCCN(C)C(=O)C1=C(C)NC(C)=C(C(=O)N(C)CCCC)C1` as the compound, how does the growth inhibition read?
**A.** -20.3%
